CHRM4 PAM – potentiates acetylcholine response at human M4 receptor; P08173; CHO-K1 hM4/Gqi5, Fluo-8 calcium fluorescence, ACh EC20; 0% = ACh EC20, 100% = maximal ACh; activation, % at 3 µM; hit rate 0.4% among 360,000; AID 624126;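 active = activation above its plate's cutoff, the mean activation of sample wells plus 3 SD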
M1 ag – human M1 muscarinic receptor agonism; CHO-K1 hM1, Fluo-8 calcium fluorescence, agonist mode; 0% DMSO, 100% acetylcholine EC100; hit rate 0.33% among 360,000; activation, % at 3 µM;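 active = activation above the run's mean compound activation plus 3 SD, cut at about 16% in these data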;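 also: peak over basal fluorescence ratio within a 140 s kinetic read after compound addition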
Target sequence (P11229 whole entry, looked up): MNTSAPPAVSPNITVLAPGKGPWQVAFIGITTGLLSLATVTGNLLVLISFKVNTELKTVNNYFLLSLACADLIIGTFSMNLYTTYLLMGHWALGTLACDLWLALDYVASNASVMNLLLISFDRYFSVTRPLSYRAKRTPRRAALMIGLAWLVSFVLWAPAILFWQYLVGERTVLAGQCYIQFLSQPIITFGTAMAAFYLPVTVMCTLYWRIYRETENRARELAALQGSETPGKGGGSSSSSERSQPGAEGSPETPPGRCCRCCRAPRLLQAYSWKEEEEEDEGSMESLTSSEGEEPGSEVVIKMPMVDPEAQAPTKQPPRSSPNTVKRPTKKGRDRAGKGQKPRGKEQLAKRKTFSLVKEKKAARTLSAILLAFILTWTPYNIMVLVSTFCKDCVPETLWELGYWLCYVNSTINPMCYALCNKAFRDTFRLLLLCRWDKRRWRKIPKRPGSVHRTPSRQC
CHRM1 PAM – positive allosteric modulators of human M1 muscarinic receptor; hit rate 0.088% among 360,000; CHO-K1 hM1, Fluo-8 calcium fluorescence, ACh EC20; 0% = ACh EC20, 100% = maximal ACh; activation, % at 3 µM; P11229; in the data active = activation above about 19%, passing the limit was not always enough
M1 antag – human CHRM1 antagonism; P11229; CHO-K1 hM1, Fluo-8 calcium fluorescence, ACh EC80 antagonist; inhibition, % at 3 µM; hit rate 1.3% among 360,000; AID 588852;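 active = percent inhibition above its own plate's cutoff, namely the mean of that plate's compound wells plus 3 SD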;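 also: peak over basal fluorescence ratio during 140 s after agonist addition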
CHRM4 agonist – agonists of human muscarinic M4 receptor (CHRM4); P08173; CHO-K1 hM4/Gqi5, Fluo-8 calcium fluorescence; vehicle 0%, full acetylcholine response 100%; activation, % at 3 µM; hit rate 0.14% among 360,000; AID 624127;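 active = activation above the run mean over all test wells plus 3 SD, cut at about 32% in these data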;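 also: peak over basal fluorescence ratio per well then scaled between controls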
CHRM4 antagonist – antagonists of human muscarinic M4 receptor (CHRM4); P08173; CHO-hM4 cells, ACh EC80, Fluo-8 calcium fluorescence; inhibition, % at 3 µM; hit rate 0.73% among 360,000;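 active = inhibition above its plate's cutoff, the mean inhibition of sample wells plus 3 SD, cut at about 27% in these data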
Hits are given with their value; – = inactive. This is a sample that favours compounds with a hit; in the whole collection about 2.2% have one here.

SMILES | CHRM4 PAM | M1 ag | CHRM1 PAM | M1 antag | CHRM4 agonist | CHRM4 antagonist
COc1cccc(-c2c(C(=O)N/N=C(\C)c3ccncc3)nnn2-c2nonc2N)c1 | – | – | – | – | – | –
CCN(CC)S(=O)(=O)c1cccc(C(=O)N[C@H](C(=O)NCc2ccc(Cl)cc2)C(C)C)c1 | – | – | – | – | – | –
COc1ccccc1N1CCN(CC(=O)Nc2ccccc2C(=O)NC(C)c2ccccc2)CC1 (configuration not stated) | – | – | – | 35.0 | – | –
COc1ccccc1CNc1nc(NCc2ccccc2)nc2ccsc12 | – | – | – | – | 75 | 92
CCOc1ccc(-c2c(C(=O)N/N=C/c3ccc(O)cc3)nnn2-c2nonc2N)cc1 | – | – | – | – | – | –
COC(=O)CSc1nc2ccc(NC(=O)CSc3nnnn3Cc3ccccc3)cc2s1 | – | – | – | – | – | 27
N#Cc1ccc(/C=C/C(=O)c2ccc3c(c2)OCO3)cc1 | 17 | – | – | – | – | –
O=C(CSc1nc2ccccc2c(=O)n1-c1ccc(F)cc1)Nc1cc(S(=O)(=O)N2CCOCC2)ccc1Cl | – | – | – | – | – | 30
COc1cc(C(=S)N2CCN(C(c3ccccc3)c3ccccc3)CC2)cc(OC)c1O | – | – | – | – | – | –
O=C1C2C3c4ccccc4C(c4ccccc43)C2C(=O)N1c1nc(-c2ccccc2)cs1 (configuration not stated) | – | – | 20.1 | – | – | –
COc1ccc(C(CNC(=O)c2cccc(S(=O)(=O)N3CCCC3)c2)N2CCCC2)cc1 (configuration not stated) | – | – | – | – | – | –
COc1ccccc1CNc1nc(NCc2ccccc2F)c2sccc2n1 | – | – | – | 40 | – | –
O=C(c1ccc([N+](=O)[O-])cc1)N1CCN=C1SCc1ccccc1 | – | – | – | – | – | –
N#Cc1ccc(OCC(O)CN2CCC(C(O)(c3ccccc3)c3ccccc3)CC2)cc1 (configuration not stated) | – | – | – | 31.8 | – | –
CCOC(=O)C1CCCN(C2=NC(=O)/C(=C/c3ccc(N(C)C)cc3)S2)C1 (configuration not stated) | – | 24 | – | – | 41 | –
CCCCn1c(N)c(N(CC(C)C)C(=O)C2CC(=O)N(c3ccc4c(c3)OCCO4)C2)c(=O)[nH]c1=O (configuration not stated) | – | – | – | – | – | –
COC(=O)CN1CCN(C(c2ccccc2)c2ccccc2)CC1 | – | – | – | – | – | –
Cc1ccc2c(c1)N(C(=O)CCC(=O)N1CCN(c3cccc(C)c3C)CC1)CCO2 | – | – | – | – | – | –
CCN(CC)C1CCN(C(=O)c2cc(COc3ccccc3SC)on2)C1 (configuration not stated) | – | – | – | 56.1 | – | –
CCC1C(=O)N=C(SCC(=O)Nc2cccc3ccccc23)NC1=O (configuration not stated) | 28.1 | – | – | – | – | –
COc1ccc(NC(=O)N2C3CCCC2CC(NC(=O)C2CC2)C3)cc1 (configuration not stated) | – | – | – | – | – | –
Cc1ccc(S(=O)(=O)N2CCCC2)cc1C(=O)NC1CCCCC1 | – | – | – | – | – | –
Cc1cccc(N2CCN(C(=O)Cn3sc4nc(C)cc(C)c4c3=O)CC2C)c1 (configuration not stated) | – | – | – | – | – | 54
CC1CN(C(=O)c2cc(-c3ccncc3)nc3ccccc23)CC(C)O1 (configuration not stated) | 23 | – | – | – | – | –
CCCCCCN[C@H]1CCC2C3CC=C4C[C@@H](O)CC[C@]4(C)C3CC[C@@]21C (some centres not stated) | – | – | – | 90 | – | 37
SMILES | CHRM4 PAM | M1 ag | CHRM1 PAM | M1 antag | CHRM4 agonist | CHRM4 antagonist
CCC(Oc1cc(Cl)ccc1Cl)C(=O)NNC(=O)CCC(=O)O (configuration not stated) | – | – | – | – | – | –
O=c1oc2c3c4c(cc2c(C(F)(F)F)c1CCN1CCOCC1)CCCN4CCC3 | – | 25 | – | – | – | 29
Cn1nc(C(F)(F)F)c(C(=O)Nc2ccc(F)cc2F)c1Sc1cccc(Cl)c1 | – | – | – | – | – | –
C=CCNc1nc(N)c([N+](=O)[O-])c(N2CCCCCC2)n1 | – | – | – | – | – | –
c1ccc(CN2CCN(CCOCCOc3ccc4c(c3)CCC4)CC2)cc1 | – | – | – | 29.2 | – | –
COC(=O)c1ccc2[nH]c(C)cc(=O)c2c1 | – | – | – | 69 | – | 55

High-throughput results: PubChem, The Scripps Research Institute Molecular Screening Center
